TDP-43 yeast inh: TDP-43 toxicity inhibition in yeast | TDP-43 expressing yeast growth rescue, BacTiter-Glo, 24 h | Potency, µM (series often up to 46.1 µM), actives largely listed as activators | 410,000 compounds, 1.8% hits | AID 652104; note: nearly all actives have a fitted effect of over 50% in size
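In this qHTS, compounds that restore growth of yeast expressing TDP-43 appear as activators. Cells (OD600=0.02, galactose medium, raffinose-pregrown) are incubated with compound 24 hr at 30 deg C and growth is quantified by BacTiter-Glo.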
S-ASM inh: inhibitors of human secretory acid sphingomyelinase | P17405 | placental ASM, HMU-PC fluorogenic substrate, 60 min | 340,000 compounds, 0.006% hits | Potency, µM (titrated, usually from 57.5 µM), usual class: inhibitors
Target sequence (P17405 47-631 limits assumed): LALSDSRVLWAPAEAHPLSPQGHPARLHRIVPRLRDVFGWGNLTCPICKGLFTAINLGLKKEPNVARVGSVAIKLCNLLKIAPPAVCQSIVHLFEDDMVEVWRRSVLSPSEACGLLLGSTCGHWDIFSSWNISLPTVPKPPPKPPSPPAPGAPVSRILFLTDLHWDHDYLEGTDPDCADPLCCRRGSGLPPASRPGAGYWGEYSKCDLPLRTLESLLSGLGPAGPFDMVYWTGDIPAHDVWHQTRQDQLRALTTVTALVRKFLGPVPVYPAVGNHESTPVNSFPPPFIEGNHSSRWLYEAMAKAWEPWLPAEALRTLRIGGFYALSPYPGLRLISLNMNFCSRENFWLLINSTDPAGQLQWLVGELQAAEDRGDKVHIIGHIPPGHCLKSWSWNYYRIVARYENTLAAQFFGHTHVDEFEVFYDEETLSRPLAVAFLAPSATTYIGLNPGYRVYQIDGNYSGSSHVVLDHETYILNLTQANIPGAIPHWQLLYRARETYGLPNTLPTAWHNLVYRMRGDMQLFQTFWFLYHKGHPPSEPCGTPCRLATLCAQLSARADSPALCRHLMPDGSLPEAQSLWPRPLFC
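qHTS format. ASM enzyme prepared from human placenta hydrolyses the fluorogenic substrate HMU-PC0 (9 uM final) over 60 min at 37 °C after a 10 min compound preincubation.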
Rango release inh: inhibition of RanGTP-driven Rango-importin beta dissociation; AID 540253; Potency, µM (doses to about 46.1 µM); Biochemical FRET Rango-importin beta, RanGTP-induced dissociation; 340,000 compounds, 0.071% hits; O95149+P62826; calls by dose curve; note: nearly all actives have a fitted effect of over 45% in size
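FRET read at 45 min, room temperature: inhibitors block the CFP/YFP signal rise when RanGTP (0.6 uM Ran, 2 mM GTP, 0.2 uM RCC1) frees Rango (0.1 uM) from importin beta (0.25 uM). Pre-read after 5 min compound exposure flags interference.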
aSyn rescue: rescues yeast growth from alpha-synuclein toxicity; 370,000 compounds, 0.14% hits; Yeast expressing alpha-synuclein, growth rescue, BacTiter-Glo, 24 h; Potency, µM (doses to about 46.1 µM), most hits filed as activators; AID 652106; note: nearly all actives have a fitted effect of over 65% in size
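Screening used galactose-induced yeast with toxic alpha-synuclein levels, exposed to compound for 24 hr at 30 deg C. Cell growth, read with BacTiter-Glo luminescence, gave the measured signal.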
Rango complex inh: inhibitors of Rango-importin beta complex formation | Q14974 | Rango CFP/YFP FRET sensor + importin beta, 45 min | Potency, µM (top dose mostly 92.2 µM) | 340,000 compounds, 0.031% hits | AID 540263; calls by dose curve; note: nearly all actives have a fitted effect of over 15% in size
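Inhibition scored from the CFP 486 nm/YFP 530 nm FRET ratio 45 min after adding 0.125 microM importin beta to 50 nM Rango biosensor preincubated 5 min with compound (room temperature, PBS with DTT, Tween-20, BSA). No-importin wells as positive control.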
Abeta rescue: compounds reversing amyloid beta toxicity in yeast. 410,000 compounds, 0.063% hits. yeast expressing A-beta42, growth rescue, OD600, 48 h; response scale: 0% DMSO, 100% iron-clioquinol control. Potency, µM (titrated, usually from 46.1 µM), actives largely listed as activators; note: nearly all actives have a fitted effect of over 55% in size
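Yeast growth medium received pinned compounds, then yeast cells expressing toxic A-beta were added; plates incubated at 30 C for 48 hr. Growth read as absorbance at 600 nm, normalized to DMSO and equimolar FeCl3 plus clioquinol controls.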
Numbers stand for hits; . = inactive; ? = inconclusive; / = no result shown; [ ] = another dose, or the depositor's remark. A selection: hits, their analogues and other compounds. The true share with any hit is near 2%. Unless noted, calls come from the whole dose curve; as a rule, active = well fitted curve in the direction sought with a large enough effect; inconclusive = small, poorly fitted or top-dose-only effect, or another doubt; inactive = no such curve, though single readings can be large; an effect the other way counts as inactive or inconclusive.

SMILES | TDP-43 yeast inh | S-ASM inh | Rango release inh | aSyn rescue | Rango complex inh | Abeta rescue
O=C(Nc1cccc(Oc2ccccc2)c1)C1Cc2c(-c3ccccc3)ccnc2O1 (stereo not given) | . | / | / | . | / | .
Cc1ccc(S(=O)(=O)CCC(=O)c2cccc([N+](=O)[O-])c2)cc1 | 18µM | . | . | . | . | .
COC(=O)c1c(NC(=O)C(C)C)sc2c1CCN(Cc1ccccc1)C2 | . | . | . | . | ? | .
Clc1ccccc1COc1ccccc1-c1nnco1 | 3.16µM | . | . | . | . | .
Cc1c(C(=O)Nc2cccc(F)c2)cnn1-c1ccccc1 | 10µM | . | . | . | . | .
COc1ccc(-c2cn3nc(N4CCCC(C(=O)NCc5ccc(Cl)cc5)C4)sc3n2)cc1 (stereo not given) | .[9.22 µM] | / | / | / | / | .
Cc1cccc(C)c1OCCn1nnc2ccccc21 | 17.8µM | . | . | . | . | .
O=C(NCCN1CCCCC1)c1ccc(Oc2cc(Cl)cc(Cl)c2)o1 | . | . | 16.4µM | . | . | .
Clc1ccc(-c2cc3ccccc3nc2N2CCCC2)cc1 | . | . | . | . | . | .
O=C1C(Cl)=C(NCC2CCCO2)C(=O)N1c1cccc(Cl)c1Cl (stereo not given) | ? | . | ? | . | ? | .
CCCOc1cccc(C(=O)NC(=S)Nc2cccc(C(F)(F)F)c2)c1 | . | . | . | . | . | .
CCOC(=O)c1c(S(=O)(=O)N2CCCC(C(=O)Nc3cccc(Cl)c3)C2)c(C)n(C)c1C (stereo not given) | . | / | / | / | / | .
Cc1nc(N2CCCCC2)sc1C(=O)c1cccc([N+](=O)[O-])c1 | ? | . | . | . | . | .
O=C(O)c1ccc(/C=N/Nc2ccc(C(F)(F)F)cn2)cc1 | 8.9µM | . | . | . | . | .
O=C(O)c1cc(N/N=C/c2ccc(-c3ccccc3)cc2)ccc1Cl | 35µM | . | . | . | . | .
O=C(NC(=S)Nc1ccccc1N1CCCCC1)c1ccccc1 | 11µM | . | . | . | . | .
COc1ccc(N2CCN(C(=O)CCc3c(C)nc4cc(-c5cccc(F)c5)nn4c3C)CC2)cc1 | . | / | / | / | / | .
Cc1nc2cc(Oc3nc(NCCN(C)C)nc4ccsc34)ccc2s1 | . | / | / | . | / | .
NC(=S)c1cnn2c(-c3cccc(C(F)(F)F)c3)ccnc12 | ? | . | . | . | . | 6.31µM
O=C(COc1ccccc1)NC1CCCc2ccccc21 (stereo not given) | ? | . | . | . | . | .
Cc1cc(Nc2ccccc2)n(-c2ccc(Br)cc2)n1 | ? | . | . | . | . | .
CC(C)c1nnc2n1N=C(c1ccc(Cl)cc1)CS2 | 20µM | . | . | . | . | .
Cc1ccc2c(c1)C(=O)C(=O)N2Cc1ccc(OCCC(C)C)cc1 | . | / | / | / | / | .
Cc1cc(C)c(S(=O)(=O)NCCn2ccc3ccccc32)c(C)c1 | 12.6µM | . | . | ? | . | ?
O=C(O)Cc1coc2ccc3ccccc3c12 | / | . | . | . | . | ?
SMILES | TDP-43 yeast inh | S-ASM inh | Rango release inh | aSyn rescue | Rango complex inh | Abeta rescue
COc1ccc(N2CCN(C(=O)CSc3nnc4c(C)cc5ccc(C)c(C)c5n34)CC2)cc1 | 14µM | . | . | . | . | .
COC(=O)C1=C(C)N(c2ccc(Cl)c(Cl)c2)C(=O)C1 | 12.6µM | . | . | . | ? | .
CN(C)c1ccc(CCc2ccnc3ccccc23)cc1 | / | / | / | . | / | /
COc1ccc(Cl)cc1NC(=O)CC(C)=O | . | . | . | . | . | .
Cc1cc(C)c(NC(=O)/C=C\C(=O)O)c(Cl)c1 | 13µM | . | . | . | . | .
O=c1c(N2CCc3ccccc3C2)csc2ccc(Cl)cc12 | . | / | / | / | / | .
O=C(O)/C=C/c1ccc2ccccc2c1 | / | / | / | . | / | /
CCc1ccc(NC(=O)CN(Cc2ccccc2)S(=O)(=O)c2ccc3nc(C)sc3c2)cc1 | . | / | / | / | / | .
N#CCSc1ncnc2ccccc12 | . | . | . | . | . | .
CCN(C(=O)/C=C/c1ccc(OC)cc1)C1CCS(=O)(=O)C1 (stereo not given) | . | . | . | . | . | .
O=C(CSc1cccc[n+]1[O-])c1ccccc1Br | 35µM | . | . | ? | . | ?
CC(C)n1ncc2c(C(=O)Nc3cccc(C#N)c3)cc(C3CC3)nc21 | 22µM | . | . | .[1.84 µM] | . | .
Cc1cc(C)c(S(=O)(=O)NCc2ccc3c(c2)OCO3)cc1C | ? | . | . | . | . | .
CCOC(=O)Cc1csc(NC(=O)COc2c(C)cccc2C)n1 | . | . | . | . | . | .
Cc1ccc(NC(=O)COC(=O)c2cc(Cl)ccc2[N+](=O)[O-])cc1 | 18µM | . | . | . | . | .
c1ccc(-c2nn3c(C4CCCCC4)nnc3s2)cc1 | 20µM | . | . | . | . | .
COc1ccc2c(c1)c1c(c(=O)n(-c3ccccc3C)c(=O)n1CC(=O)NCc1ccc(C)cc1)n2C | . | / | / | / | / | .
Cc1cc(OCC(=O)NNC(=S)NC(=O)c2ccc(Br)o2)ccc1Cl | 20µM | . | . | ? | . | ?
CC(=O)Nc1ccc(S(=O)(=O)N(Cc2ccccc2)Cc2ccccc2)cc1 | 20µM | / | / | / | / | .
Clc1ccc(Nc2c3c(nc4ncnn24)CCC3)cc1 | 17.8µM | . | . | . | . | .
Cc1cc(Cl)ccc1OCC(=O)NNC(=O)C1CCN(c2ncnc3sc(C)c(C)c23)CC1 | 22.4µM | . | . | . | . | .
Cc1ccc(OCc2nc(-c3ccccn3)n[nH]2)cc1 | 13µM | . | . | ? | . | ?
O=C(Nc1ccc(N=Nc2ccccc2)c(NC(=O)C2CCCO2)c1)C1CCCO1 (stereo not given) | 14µM | ? | . | . | ? | .

Source: PubChem
